We go through 30 compounds from PubChem BioAssay AID1117359 (Southern Research Institute, 2015).

The structures appear in SMILES notation. About 460 (31%) of roughly 1,500 compounds were called active. These entries were drawn from the full list. Results with a measured potency or affinity are listed apart. Values without a mark were called inactive.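 How the source made its calls: active means viability at or below 80% at any tested concentration, marking the compound as toxic; inactive means the rest.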

The nature of the test: viability loss in THP-1 monocytes – THP-1 cells, cytotoxicity control for Vif-APOBEC3G degradation inhibitor project, dose response (AID 1117359). Particulars: THP-1 viability, CellTiter-Glo luminescence, 72 h; series mostly up to 40 µM; viability: at the top concentration. (In ATP-based viability assays light output follows the ATP content of the culture.)
For the compound `O=C(CCCCCCC(=O)NCc1ccccc1)NCc1ccccc1`, the “viability” value is 83.7%.

As to `COc1ccccc1NC(=O)CN(Cc1ccco1)C(=O)c1cccs1`, the “viability” value was 93.6%.

Turning to `CC1(C)Cc2c(cnn2-c2ccccc2)C(NC(=O)CCCN2CCCCC2=O)C1` (stereo not given), the “viability” value was 91.8%.

On to `CCOC(=O)c1ccc(CC(=O)c2ccc(O)c(O)c2O)o1`, for which the “viability” value was 97.4%.

Take `Cc1ccc(C(=O)NNS(=O)(=O)c2ccc(F)cc2)cc1`: the “viability” value was 94.9%.

As to `O=C(NNC(=O)c1ccccc1F)c1cccc(-n2cccc2)c1`, the “viability” value is 108%.

Turning to `CN(C(=O)c1ccc(OC2CCN(S(=O)(=O)N(C)C)CC2)cc1)C1CCCCC1`, the “viability” value was 83.9%.

On to `CCOC(=O)Cn1c(=O)c2c(nc3n2CCN3Cc2ccccc2)n(C)c1=O`, for which the “viability” value was 99.8%.

On to `O=C(Cc1ccc2c(c1)OCCO2)N1CCN(S(=O)(=O)c2cccs2)CC1`, for which the “viability” value was 96%.

Turning to `COc1ccc(N2CCC(CNS(=O)(=O)c3cccc(C(F)(F)F)c3)C2)cc1` (stereo not given), the “viability” value is 83.1%.

As for `CN(C)/C=N/NC(=O)c1ccccc1Cl`, the “viability” value is 120%.

Turning to `O=C(Nc1ccc(COc2ccccc2)cc1)Oc1ccccc1N1CCOCC1`, the “viability” value was 104%.

Consider `C[C@H](NC(=O)OCc1ccccc1)C(=O)NNC(=O)[C@H](C)NC(=O)OCc1ccccc1`, for which the “viability” value is 105%.

On to `O=c1cc(OCc2ccccc2)cc[nH]1`, for which the “viability” value was 89.6%.

On to `COC(=O)c1ccc(COc2ccc(/C=N/Nc3cccc(C(=O)O)c3)cc2)cc1`, for which the “viability” value was 96.3%.

Turning to `CCN(CC(=O)Nc1c(F)cccc1F)C(=O)c1cccc(-n2cccc2)c1`, the “viability” value is 107%.

On to `CCCCC1=CC2=C(c3ccco3)C(=O)C(C)(OC(=O)c3ccc(OC)cc3)C(=O)C2=CN1CCCCO` (stereo not given), for which the “viability” value was 104%.

Turning to `CC(=O)Nc1ccc(C=C(C#N)c2ccc(C)cc2)cc1`, the “viability” value was 95.3%.

Turning to `CCOc1ccc(CCNC(=O)C2CC(C)=CCC2C(=O)O)cc1OCC` (stereo not given), the “viability” value is 101%.

Regarding `CCCCc1cc(=O)oc2cc(OCC(=O)N(CC)CC)c(Cl)cc12`, the “viability” value was 86.8%.

As to `C[C@H](NC(=O)NCc1cccs1)C(=O)O`, the “viability” value was 93.5%.

As for `CSc1cccc(NC(=O)C(C)C)c1`, the “viability” value was 92.3%.

Regarding `CCOC(=O)c1cc2c(c(CCO)n1)[C@H](CCO)N(S(=O)(=O)C(C)(C)C)C2`, the “viability” value is 91.3%.

Regarding `Cc1oc(/N=C/c2cccc3ccccc23)c(C#N)c1C`, the “viability” value was 90.9%.

Take `CCN1CCN(Cc2cc(=O)oc3ccc(C)cc23)CC1`: the “viability” value was 104%.

Turning to `COC(=O)C(Cc1c[nH]c2ccccc12)NC(=O)C(C)C` (stereo not given), the “viability” value is 107%.

As to `Cc1ccc(NC(=O)C(C)Sc2nc3nc(C)cc(C)n3n2)cc1` (stereo not given), the “viability” value is 102%.

Take `O=S(=O)(c1ccc2nc(-c3ccco3)c(-c3ccco3)nc2c1)N1CCOCC1`: the result was inactive.

With `Cc1ccc(CNC(=O)CN(c2cccc([N+](=O)[O-])c2)S(C)(=O)=O)cc1`, the “viability” value was 98.8%.

Turning to `CC(NC(=O)C(NS(=O)(=O)c1cccs1)C(C)C)c1ccc(S(N)(=O)=O)cc1` (stereo not given), the “viability” value is 99%.

The term viability denotes a read-out of living cells in per cent, often relative to untreated cells.
